Data reported in paper PMC5540273 (PLoS ONE, 2017).

What was measured:
MRCKB = system: T1, MRCKB
T1 construct: gene CDC42BPB

MST1 = system: T2, MST1
T2 construct: gene STK4

MST3 = system: T3, MST3
T3 construct: gene STK24

NDR1 = system: T4, NDR1
T4 construct: gene STK38
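Also: kd values determined as follow-up on hits from a single-replicate KINOMEscan panel screen.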

## Cc1cccc(-c2nc(C)cc(Nc3ccncc3)n2)n1 [GSK257997]
MRCKB
  Kd: 0.58 µM

## COc1ccc2nc(-c3cccc(C)n3)nc(Nc3ccncc3)c2c1 [GSK204919]
MRCKB
  Kd: 0.52 µM

## Fc1cc(Cl)ccc1Nc1ccnc2cc(I)ccc12 [GW551191]
MST1R
  Kd: > 10 µM

## O=C1NC(=O)C(N2CCc3ccccc32)=C1c1ccccc1Cl [SB-373598]
MST1
  Kd: > 10 µM
PAK3
  Kd: > 10 µM

## Nc1ncnc2[nH]c(-c3ccccc3)nc12 [AH5015]
MST1
  Kd: > 10 µM
PAK3
  Kd: > 10 µM

## CS(=O)(=O)c1ccc(-c2c(-c3ncn[nH]3)sc(N3CCOCC3)c2C#N)cc1
MST3
  Kd: > 10 µM

## CSc1nn2c(=O)cc(N3CCOCC3)nc2n1Cc1cccc(C(F)(F)F)c1C [GSK2363608]
MST4
  Kd: > 10 µM
NEK2
  Kd: > 10 µM

## COc1cc2ncn(-c3cc(OCC4CCCO4)c(C(N)=O)s3)c2cc1OC (stereo not drawn) [GSK204607]
MYLK4
  Kd: 0.5 µM

## Cc1ccc(NC(=O)Nc2cccc(Cl)c2)cc1-c1ccc(C(=O)Nc2ccncc2)cc1 [GSK1398468]
MYO3A
  Kd: > 10 µM

## CC(C)(C)c1ccc(C(=O)Nc2cn3cc(Cl)ccc3n2)cc1
NDR1
  Kd: > 10 µM

## NC(=O)c1nnc2ccccc2c1N
NEK10
  Kd: 0.43 µM

## CCCc1ccc(S(=O)(=O)NC2CCN(c3ccnc(Nc4ccc(F)cc4)n3)C2)cc1 (stereo not drawn) [GSK1379715]
NEK1
  Kd: > 10 µM

## CCn1c(-c2ccccn2)nc2cnccc21 [SB-736398]
NEK1
  Kd: > 10 µM

## O=C(O)COc1ncnc2cc(-c3ccc4[nH]ncc4c3)sc12
NEK3
  Kd: 0.21 µM

## Cn1ccc2ncnc(Oc3ccc(Nc4nc5ccccc5[nH]4)cc3)c21
NEK4
  Kd: > 10 µM

## COc1cc(Nc2nccc(N3CCC(NC(=O)Nc4cc(C)ccc4C)C3)n2)cc(OC)c1OC (stereo not drawn) [GSK1379762]
NEK5
  Kd: 2.3 µM

## COc1ccc(CNC(=O)NC2CCN(c3ccnc(Nc4cc(OC)c(OC)c(OC)c4)n3)C2)cc1 (stereo not drawn) [GSK1379748]
NEK5
  Kd: 0.73 µM

## CS(=O)(=O)c1ccc(-c2nc3n(c2-c2ccncc2)CCC3)cc1 [SKF-105942]
PAK6
  Kd: > 10 µM
